Drawing on PubChem BioAssay (NCI), this text covers growth for 13 molecules.

Molecules are shown by their SMILES. Compounds without any hit were thinned out: in the full panel of roughly 83,000, 20% have a hit.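 Results are percent growth after 48 hours of single-concentration exposure. 100 means growth as in untreated cells, lower positive values show inhibition; negative values down to -100 show cell death.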 Unmarked numbers belong to inactive results. The source made the active and inactive calls. How the source made its calls: active means growth percent below 10; inactive means the rest.

Among the test systems are DU-145 prostate; K-562 leukemia; MALME-3M melanoma; MDA-MB-231 breast; RXF 393 renal; SF-268 CNS; SF-295 CNS; SF-539 CNS; UACC-257 melanoma; M14 melanoma.
Common to all, as to assay: NCI-60 one-dose screen, 48 h (100 = growth as untreated, 0 = no growth, -100 = all killed)
Conditions in all cases: 10 µM unless noted

As to `Nc1nc(Nc2ccccc2SSc2ccccc2Nc2nc(N)nc(C(Cl)(Cl)Cl)n2)nc(C(Cl)(Cl)Cl)n1`, the growth is 82.3% with DU-145 prostate; 52.8% with K-562 leukemia; 75% in the assay on MALME-3M melanoma; 44.1% with MDA-MB-231 breast; 67.2% in the assay on RXF 393 renal; 50.5% in the assay on SF-268 CNS. For the same molecule, the growth with SF-295 CNS was 27.4%; with SF-539 CNS, 84.3%; in the assay on UACC-257 melanoma, 100%; in the assay on M14 melanoma it was 67%.

`CC(C)Cn1cnc2c(NCn3nc(-c4cc(Cl)cc(Cl)c4Cl)n(/N=C/c4ccc(Cl)cc4)c3=S)nc3ccccc3c21`: the growth in the assay with DU-145 prostate is 106%; with K-562 leukemia it was 53.8%; in the assay on MALME-3M melanoma, 109%; in the assay on MDA-MB-231 breast, 73.4%; in the assay with RXF 393 renal, 80.7%; in the assay on SF-268 CNS it was 102%. The growth in the assay on SF-295 CNS was 71.9%; in the assay on SF-539 CNS, 90.4%; in the assay with UACC-257 melanoma, 77.2%; in the assay on M14 melanoma, 104%.

`O=C1C(=O)/C(=C/c2ccccc2)CCCCCC/C1=C/c1ccccc1`: the growth was 64.6% in the assay with DU-145 prostate; 4.05% (active) in the assay on K-562 leukemia; 90.9% with MALME-3M melanoma; 96.2% in the assay with MDA-MB-231 breast; -11.6% (active) with RXF 393 renal; 60.6% with SF-268 CNS. For the same molecule, the growth was 76.5% in the assay on SF-295 CNS, 103% with SF-539 CNS, 75.3% with UACC-257 melanoma and 50% with M14 melanoma.

Regarding `Cc1ccc(/C=C/C(=O)c2ccc(F)cc2)s1`, the growth is 90.8% in the assay with DU-145 prostate; 38.1% with K-562 leukemia; 78.9% with MALME-3M melanoma; 105% in the assay on MDA-MB-231 breast; 84.8% in the assay with RXF 393 renal; 92.2% in the assay on SF-268 CNS. The growth with SF-295 CNS is 88.5%; with SF-539 CNS, 103%; in the assay with UACC-257 melanoma, 90.3%; in the assay on M14 melanoma, 95.1%.

For `Clc1ccc2[nH]cc(-c3cncn3CCc3ccccc3)c2c1`, the growth is 80.9% in the assay on DU-145 prostate; 26.9% in the assay on K-562 leukemia; 43.8% with MALME-3M melanoma; 65.9% with MDA-MB-231 breast; 52.3% in the assay on RXF 393 renal; 46.3% in the assay with SF-268 CNS. Moreover, the growth in the assay with SF-295 CNS is 43.5%; with SF-539 CNS it was 69.7%; with UACC-257 melanoma, 50.2%; in the assay on M14 melanoma, 68.6%.

Regarding `CSc1nc(N)c2c(n1)N(C)C=NS2(=O)=O`, the growth in the assay with DU-145 prostate was 122%; in the assay with K-562 leukemia, 116%; with MALME-3M melanoma, 110%; in the assay on MDA-MB-231 breast, 108%; in the assay with RXF 393 renal, 116%; in the assay on SF-268 CNS it was 107%. In addition, the growth in the assay with SF-295 CNS was 105%; in the assay on SF-539 CNS, 107%; in the assay on UACC-257 melanoma it was 114%; with M14 melanoma, 106%.

For the molecule `CCc1nn2c(-c3ccc(Cl)cc3C)c(-c3cc(OC)c(OC)c(OC)c3)nc2s1`, the growth in the assay with DU-145 prostate was 91.7%; with K-562 leukemia it was 78.4%; in the assay with MALME-3M melanoma, 68%; with MDA-MB-231 breast, 73.8%; in the assay on RXF 393 renal, 85.2%; with SF-268 CNS, 93.4%. Moreover, the growth with SF-295 CNS is 95.3%; with SF-539 CNS, 92.6%; in the assay with UACC-257 melanoma it was 103%; in the assay on M14 melanoma it was 76.7%.

On to `Nc1nc(NC2CC2)c2ncn(C3C=CC(CO)C3)c2n1` (centres undefined), for which the growth in the assay with DU-145 prostate was 126%; with K-562 leukemia, 84.2%; with MALME-3M melanoma, 105%; in the assay with MDA-MB-231 breast, 98.5%; in the assay on RXF 393 renal, -4.67% (active); with SF-268 CNS, 126%. The growth in the assay on SF-295 CNS is 106%; with SF-539 CNS it was 118%; in the assay with UACC-257 melanoma it was 100%; in the assay with M14 melanoma it was 116%.

On to `O=C(c1ccccc1)c1ccc(Oc2ccc([N+](=O)[O-])cc2[N+](=O)[O-])cc1`, for which the growth in the assay with DU-145 prostate is 95.9%; in the assay on K-562 leukemia, 11.9%; in the assay with MALME-3M melanoma it was 70.2%; in the assay on MDA-MB-231 breast it was 89.5%; with RXF 393 renal it was 81.1%; with SF-268 CNS it was 87.8%. Further, the growth in the assay on SF-295 CNS is 91.2%; in the assay with SF-539 CNS, 55.3%; with UACC-257 melanoma, 71%; with M14 melanoma, 53.8%.

In the case of `O=CNc1ccc2c(c1)Cc1cc([N+](=O)[O-])ccc1-2`, the growth in the assay with DU-145 prostate is 0.835% (active); in the assay on K-562 leukemia, 21.3%; with MALME-3M melanoma, 11.4%; in the assay with MDA-MB-231 breast it was 34.4%; in the assay on RXF 393 renal, -14.6% (active); with SF-268 CNS, 42%. Further, the growth in the assay on SF-295 CNS is 16.3%; in the assay with SF-539 CNS, 27.9%; in the assay with UACC-257 melanoma, 59.3%; in the assay on M14 melanoma it was -15.7% (active).

Take `C[C@@H]1[C@H]2[C@H](C=C3[C@@H]4CC[C@H]5Cc6nc7c(nc6C[C@]5(C)[C@H]4C[C@@H](O)[C@@]32C)C[C@@H]2CC[C@H]3C4=C[C@@H]5O[C@@]6(CC[C@](C)(CO)O6)[C@@H](C)[C@@]5(O)[C@@]4(C)[C@H](O)C[C@@H]3[C@@]2(C)C7)O[C@]12CCC(C)(C)O2`: the growth is 45.2% with DU-145 prostate; -7.07% (active) in the assay on K-562 leukemia; 38.8% in the assay on MALME-3M melanoma; -0.32% (active) in the assay on MDA-MB-231 breast; -44.4% (active) in the assay with RXF 393 renal; 31.2% with SF-268 CNS. The growth in the assay with SF-295 CNS was -63.4% (active); with SF-539 CNS it was 3.28% (active); in the assay on UACC-257 melanoma, 26.6%; in the assay with M14 melanoma, 8.26% (active).

For `O=C(N/N=C/c1cccc(O)c1O)c1ccccc1`, the growth with DU-145 prostate was 33%; in the assay with K-562 leukemia it was 15.6%; with MALME-3M melanoma, 20.4%; with MDA-MB-231 breast, 30.6%; with RXF 393 renal it was 29.7%; in the assay on SF-268 CNS, 18.4%. In addition, the growth with SF-295 CNS is -1.63% (active); in the assay on SF-539 CNS, 6.6% (active); in the assay with M14 melanoma it was 15%.

With `CSc1nc(Nc2ccc(S(=O)(=O)Nc3ccon3)cc2)c(C#N)c(-c2ccc(Cl)cc2)n1`, the growth was 106% with DU-145 prostate; -0.642% (active) in the assay with K-562 leukemia; 111% with MALME-3M melanoma; 102% with MDA-MB-231 breast; 110% in the assay with RXF 393 renal; 105% in the assay with SF-268 CNS. Besides, the growth with SF-295 CNS was 113%; in the assay with SF-539 CNS it was 106%; with UACC-257 melanoma it was 112%; in the assay with M14 melanoma, 88.1%.
